A selection: hits, their analogues and other compounds. The true share with any hit is near 9.2%.
ELG1 repair inh – inhibitors of ELG1-dependent DNA repair in HEK293T cells; HEK293T ELG1-luciferase reporter, luminescence, 16 h; DNA damage induced by 5-fluorouridine; actives 2.3% (n = 330,000); AID 504467; Potency, µM (highest dose often 46.1 µM), hits mostly inhibitors; also: nearly all actives have a fitted effect of over 55% in size
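5-Fluorouridine DNA damage + compound/DMSO, 2,000 cells/well, 16 h, 37 °C/5% CO2. ONE-Glo, 30 min RT, luminescence. Readout = decrease in reporter signal.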
NPC1 prom act – activators of NPC1 promoter. AID 485313. actives 2.4% (n = 320,000). Potency, µM (highest dose often 9.22 µM), usual class: activators. Huh7 NPC1 promoter luciferase reporter, 24 h; also: nearly all actives have a fitted effect of over 60% in size
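Readout is luciferase luminescence, reflecting NPC1 promoter activation in stably transfected Huh7 cells after 24 h compound exposure at 37 °C in reduced-serum medium with 10% FBS.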
FLuc modulator – firefly luciferase modulation, counter-screen for miR-21 project; purified FLuc, Km substrates, luminescence inhibition; AID 588342; Potency, µM (doses to about 57.5 µM), hits mostly inhibitors; actives 6.9% (n = 360,000); P08659; also: nearly all actives have a fitted effect of over 55% in size
Target sequence (P08659 whole entry, looked up): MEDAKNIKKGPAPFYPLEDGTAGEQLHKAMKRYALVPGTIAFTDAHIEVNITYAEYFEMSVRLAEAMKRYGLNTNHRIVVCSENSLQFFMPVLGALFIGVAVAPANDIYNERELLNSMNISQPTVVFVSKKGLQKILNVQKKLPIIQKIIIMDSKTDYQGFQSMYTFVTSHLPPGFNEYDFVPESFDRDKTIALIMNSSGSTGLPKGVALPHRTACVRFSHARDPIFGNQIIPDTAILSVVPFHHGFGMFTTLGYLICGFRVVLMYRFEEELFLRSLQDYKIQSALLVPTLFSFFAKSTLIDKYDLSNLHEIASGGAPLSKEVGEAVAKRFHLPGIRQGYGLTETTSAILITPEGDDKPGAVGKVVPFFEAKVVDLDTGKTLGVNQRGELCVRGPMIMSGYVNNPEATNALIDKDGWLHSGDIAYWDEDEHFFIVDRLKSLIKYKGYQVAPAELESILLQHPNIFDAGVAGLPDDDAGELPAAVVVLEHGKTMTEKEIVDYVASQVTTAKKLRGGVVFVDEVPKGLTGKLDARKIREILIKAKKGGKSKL
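Purified P. pyralis luciferase, 10 nM final, with Km-level 10 uM D-luciferin and 10 uM ATP in 50 mM Tris acetate pH 7.5, 10 mM Mg acetate, 0.01% Tween-20, 0.05% BSA; 6-point qHTS titration about 60 µM downward; luminescence read.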
ELG1 genotox – inducers of genotoxicity in HEK293T ELG1-luciferase cells. HEK293T ELG1-luciferase reporter, luminescence, 16 h. Potency, µM (doses to about 46 µM), usual class: activators. actives 1.3% (n = 330,000). AID 504466; also: nearly all actives have a fitted effect of over 60% in size
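HEK293T cells expressing luciferase-tagged ELG1 were exposed to compound or DMSO vehicle for 16 hr at 37 °C and 5% CO2. Luciferase activity was then measured with ONE-Glo after 30 min at room temperature.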
SMN2 splice enh – increases expression of the SMN2 splice variant; HEK293 SMN2-luciferase splicing reporter, luminescence, 30-36 h; Potency, µM (top dose mostly 46.1 µM), most hits filed as activators; actives 2.8% (n = 210,000); AID 1458; also: nearly all actives have a fitted effect of over 55% in size
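HEK293 cells carry an SMN2 […]–luciferase reporter in which exon 7 inclusion puts luciferase in frame. Cells were plated 10-12 h before compound addition, then incubated 30-36 h at 37C. ONE-Glo luminescence was read; sodium butyrate at 4.5 mM final served as control.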
Rab9 prom act – activates the Rab9 promoter. Huh7 Rab9 promoter-luciferase reporter, luminescence, 24 h. Potency, µM (titrated, usually from 9.22 µM), hits mostly activators. actives 2.8% (n = 320,000). AID 485297; also: nearly all actives have a fitted effect of over 60% in size
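Steps: seed 1500 Huh7 Rab9-luc cells per well, rest 2 h at 37 °C; add compound in DMSO; incubate 24 h; add luciferase reagent, 10 min ambient; read luminescence.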
Each line names hits and unclear results; the compound was inactive in the other large screens; ! = not confirmed by another sample. Calls follow the shape of the dose curve; as a rule, active = well fitted curve in the direction sought with a large enough effect; inconclusive = small, poorly fitted or top-dose-only effect, or another doubt; inactive = no such curve, though single readings can be large; an effect the other way counts as inactive or inconclusive.

CCCOc1ccc(C(=O)Nc2ccc3c(c2)OCO3)cc1	ELG1 repair inh inconclusive, NPC1 prom act 1µM, FLuc modulator 2.1µM, ELG1 genotox 2.3µM, Rab9 prom act 2.8µM (no result: SMN2 splice enh)
CCCCOc1ccc(S(=O)(=O)Nc2ccc(-c3ccc(N4CCCCCC4)nn3)cc2)cc1	none (no result: ELG1 repair inh, NPC1 prom act, ELG1 genotox, SMN2 splice enh, Rab9 prom act)
O=c1cccccc1NN=C1CCCCCC1	ELG1 repair inh inconclusive, NPC1 prom act 2.24µM, FLuc modulator 6.01µM, ELG1 genotox 14.6µM, Rab9 prom act 3.16µM (no result: SMN2 splice enh)
CCC(C(=O)Nc1cc(-c2cn3cccnc3n2)ccc1C)c1ccccc1 (centres undefined)	none (no result: ELG1 repair inh, NPC1 prom act, ELG1 genotox, SMN2 splice enh, Rab9 prom act)
CC1CCCC(C)N1C(=O)COC(=O)CNC(=O)c1sc2ccccc2c1Cl (centres undefined)	FLuc modulator inconclusive (no result: SMN2 splice enh)
COc1ccc(-c2nc(N/N=C(\C)c3ccc(O)cc3)c3ccccc3n2)cc1	ELG1 repair inh inconclusive, FLuc modulator 1.7µM (no result: SMN2 splice enh)
COc1cccc(/C=N/NC(=O)c2ccc3nc[nH]c3c2)c1O	FLuc modulator 19µM (no result: SMN2 splice enh)
COc1ccc2nc(Nc3ccccc3)sc2c1	ELG1 repair inh inconclusive, NPC1 prom act 3.55µM, FLuc modulator 1.51µM, SMN2 splice enh 11.2µM, Rab9 prom act 1.58µM
COc1nc(-c2cccs2)cc(-c2ccc(C)cc2)c1C#N	none
O=S(=O)(N1CCCCC1)N1CCN(CC(O)COc2ccc3cc(Br)ccc3c2)CC1 (centres undefined)	ELG1 repair inh 13µM
Cc1nc(C)c(-c2nnc(-c3ccc(C(C)(C)C)cc3)o2)cc1C(=O)NN	FLuc modulator 24µM
CCCc1cc(C(=O)Nc2cccnc2Cl)no1	ELG1 repair inh inconclusive, FLuc modulator inconclusive, ELG1 genotox inconclusive
O=C(Nc1cccc(-c2cn3cccnc3n2)c1)Nc1ccccc1F	ELG1 repair inh inconclusive, FLuc modulator 13µM, Rab9 prom act inconclusive
CCN(CCn1cccn1)C(=O)CCc1nnc(CCCc2ccccc2)o1	ELG1 repair inh inconclusive, NPC1 prom act inconclusive, FLuc modulator 15µM, ELG1 genotox 16µM, SMN2 splice enh 11µM, Rab9 prom act 2.8µM
CC1CCN(S(=O)(=O)c2ccc3c(c2)N(CC(=O)NCCN(C)C)C(=O)CS3)CC1	none (no result: ELG1 repair inh, NPC1 prom act, ELG1 genotox, Rab9 prom act)
O=C(Nc1nnc(C(F)(F)F)s1)c1c(F)cccc1F	FLuc modulator inconclusive (no result: SMN2 splice enh)
CCOc1ccccc1CNC(=O)c1cnc2sc(N3CCCCCC3)nn2c1=O	none (no result: ELG1 repair inh, NPC1 prom act, ELG1 genotox, SMN2 splice enh, Rab9 prom act)
O=C(Nc1cccnc1)C1OCCc2ccccc21 (centres undefined)	none
CC(C)CC(=O)Nc1ccc2c(c1)oc1ccccc12	ELG1 repair inh inconclusive, NPC1 prom act 1µM, FLuc modulator 2.13µM, SMN2 splice enh 5.62µM, Rab9 prom act 1µM
COc1ccc(C2C(C#N)=C(N)Oc3cc4c(cc32)OCO4)cc1 (centres undefined)	ELG1 repair inh inconclusive
O=C(NCc1cccs1)c1noc2c1CCCCC2	ELG1 repair inh inconclusive, NPC1 prom act inconclusive, FLuc modulator inconclusive, ELG1 genotox 18µM, Rab9 prom act inconclusive
COc1ccc(C)cc1NC(=O)Cn1c(=O)ccc2cc(S(=O)(=O)N3CCCC3)ccc21	none (no result: ELG1 repair inh, NPC1 prom act, ELG1 genotox, SMN2 splice enh, Rab9 prom act)
COc1ccc(-n2c(SCC(=O)Nc3nccs3)nnc2-c2ccoc2C)cc1	ELG1 repair inh 20.6µM
Cc1ccccc1NS(=O)(=O)c1cc2c3c(c1)C(C)C(=O)N3CCC2 (centres undefined)	none (no result: SMN2 splice enh)
Fc1ccc(OCc2nnc(-c3ccccc3Br)o2)c(Cl)c1	ELG1 repair inh inconclusive, NPC1 prom act inconclusive, FLuc modulator 9.53µM, ELG1 genotox 2.31µM, Rab9 prom act 2.51µM (no result: SMN2 splice enh)
O=C(COC(=O)CNC(=O)C1CCCCC1)Nc1ccc2ccccc2c1	ELG1 repair inh inconclusive
O=C(Nc1ncc(Cc2cccc(Cl)c2)s1)C1CCCO1 (centres undefined)	ELG1 repair inh inconclusive, NPC1 prom act inconclusive, FLuc modulator 19µM, Rab9 prom act inconclusive
O=C1CCC(C(=O)Nc2cc(C(F)(F)F)ccc2-n2cncn2)=NN1	none (no result: SMN2 splice enh)

Screening data from PubChem.
